# Tested on: PPARg:RXRa 90nM:30nM, anti-RXR (NR concentration 90 nM, RXRa partner concentration 30 nM)
# Assay: PBM binding z-score (relative to random genomic background probes); higher = stronger binding; sequences stand for … in GC…GCGATTGACAGCGTAGAATGAAGG
# Outline: (§1)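 Binding z-scores were set against random background probes. The data came from custom Agilent 4×180K protein-binding microarrays carrying double-stranded probes with 34-nt variable regions, incubated 1 h with ligand-free nuclear receptor dimers. Partner-specific antibodies detected binding, and scanned fluorescence was regression-normalized.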
row,Sequence,PBM binding z-score
1,TCTCGGAGTACACGAAAGGTCAGAGCTCGACATC,3.11
2,CCAGACAGGTGAAAGGGAACTCAGTCTGGTACGC,2.69
3,ATCTAAAGGTCGTGAGGTGAGTATACAGAAAGGC,3.72
4,CCGACTGCGGCAAAGGTTACCATACTCAGTACGA,4.38
5,TCTTGTAGCTCAGCAGGTTAAGAAAGCTGGCCAA,1.27
6,CCTACTGGGCGAAAGGTCATTGATTCCAATGCTC,11.6
7,ATTGAAAGGTCGTGAGGTGAGTATACAGAAAGGC,3.64
8,CTAGACAGGTGAGAAGGTAACTCAGCCTCGATTA,0.577
9,AGTCAAAGTTCACTAGGTGACGTAAGATTCAGCT,6.5
10,TCTTGTAGATCAAGCAGGTTAAGCAAGCCTGAGT,1.39
11,GCTAGCAGGCCATTTGGTTCACTCAATGACGGGC,-0.582
12,CCTAGCAGGCCAAGCTGGGTCACTCAAGGCTTGA,-0.107
13,GCAGAGAGGTGAAACGCAGGTAACTCAGGGTGGC,-0.000796
14,TCTTGTAGATTAAGCAGGTTAAGAAAGCCTGAGT,2.08
15,CCTGGTAGGTCAATGGTCAGCTAAAGCAGCTCGC,6.53
16,GCAGACAGGTGAAACGCACGTAACTCAGGGTGGC,-0.223
17,TCTAGAAGGCCAGAGGGTCACTCAAGAGGTACGG,3.02
18,GGAGACAGGTGAAACGCAGGTAACTCAGGGTGGC,-0.000912

# Tested on: PPARg:RXRa DBDmut IVT, anti-RXR (DBD mutation: RXRa K156A/R161A, NR concentration 270 nM, RXRa partner concentration 90 nM)
# Assay: as above
# Outline: as §1
row,Sequence,PBM binding z-score
1,TTACCAGGGTGAAGGTCGTTGATCCCTCTGTAGA,1.33
2,TCATATAGGTAAACTGGTGAAAGTCCGTAAGTTA,3.83
3,TCTATTAGTTCATTAGGGCAACCGAAACAGCGGA,2.92
4,TCTTGTAGATCAACGGTTAAGAAAGCCGAAGCCT,1.73
5,TCTAGTTAGTCAAAGGTCACACACTCGAAATGCG,2.7
6,ATCTCTATGTAACCAAGTTCAGTGAATGCCGAAC,-0.0629
7,TGAATGAGGTTATAAGATCACGGAACGTTGCAAA,0.939
8,CGTCAAAGTTCGAGGTAACGTAACAGAAAGCAGC,0.256
9,CAAACTAGGCCAAAGGTCAAAGTCGAGCCAACCA,7.14
10,GCATATAGGTAATAGAAGGTGAAAGTCCGATTGT,3.98
11,TCTTGTAGATCAGCAGGTTAAGAAGGCTGGCCAA,1.84
12,GCTGCTAGGTCAACTGATCGTCAGCTAAAGCTCG,4.99
13,TTACCAAGGGGAAGGTCGTTGATCCCTCTGTAGA,-0.147
14,CTCGAAAGGTTGGTTGAGGTGAGTATACGGATAA,-0.057
15,TCTTGTAGATAAATAGAGGTTAAGAAAGTGCGCT,2.53
16,GCTCGGAGGATAAGGTCAGAGCTTTGTCCGTAGA,-0.248
17,TCATATCGGTAAAGGTGAAAGTCGAACGATATGA,1.56
18,CGTCCAAGGTCAACGGTCAGTGAAGAGATGACGG,3.45
19,GCTATTAGTTGATAGGGCAACCGAATGATTCTCG,0.375
20,GATACAGGGTCAAGGCCGGAGTACGCGTATTGAT,2.69

row,Sequence,PBM binding z-score
1,CGAACTAGGTCATTGACACGACAGTGAATAGTAA,7.93
2,CCTACTGTGCCAAAGGTCATTGATTCCAATGCTC,5.24
3,TCTCGGAGTACACGAAAGGTCAGAGCTCGACATC,1.42
4,CCAGACAGGTGAAAGGGAACTCAGTCTGGTACGC,1.08
5,ATCTAAAGGTCGTGAGGTGAGTATACAGAAAGGC,1.12
6,CCGACTGCGGCAAAGGTTACCATACTCAGTACGA,0.233
7,TCTTGTAGCTCAGCAGGTTAAGAAAGCTGGCCAA,0.777
8,CCTACTGGGCGAAAGGTCATTGATTCCAATGCTC,3.27
9,ATTGAAAGGTCGTGAGGTGAGTATACAGAAAGGC,0.728
10,CTAGACAGGTGAGAAGGTAACTCAGCCTCGATTA,0.878
11,AGTCAAAGTTCACTAGGTGACGTAAGATTCAGCT,3.75
12,TCTTGTAGATCAAGCAGGTTAAGCAAGCCTGAGT,1.65
13,GCTAGCAGGCCATTTGGTTCACTCAATGACGGGC,1.03
14,CCTAGCAGGCCAAGCTGGGTCACTCAAGGCTTGA,1.17
15,GCAGAGAGGTGAAACGCAGGTAACTCAGGGTGGC,2.17
16,TCTTGTAGATTAAGCAGGTTAAGAAAGCCTGAGT,1.64
17,CCTGGTAGGTCAATGGTCAGCTAAAGCAGCTCGC,4.64
18,GCAGACAGGTGAAACGCACGTAACTCAGGGTGGC,0.74
19,TCTAGAAGGCCAGAGGGTCACTCAAGAGGTACGG,1.75
20,GGAGACAGGTGAAACGCAGGTAACTCAGGGTGGC,0.957

# Reference: the supplement of paper PMC6555819
